Measurements published in PubChem BioAssay (NCI).
This is part of a sample that, as a whole, favours compounds with a hit. Of some 79,000 tested, about 15% had one in any assay. The source made the active and inactive calls. Rule as the data show it: active = growth inhibition above about 70%; inactive = the rest.

Experiments:
[1] = NCI Yeast Anticancer Drug Screen. Data for the rad52 strain (AID 147);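 also: 0% = growth of vehicle-treated control cultures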; conditions: S. cerevisiae rad52 mutant growth inhibition, hits give high values
Outline: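 The repair-mutant yeast strain was incubated with compounds, then growth was read and inhibition derived relative to vehicle.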

[2] = NCI Yeast Anticancer Drug Screen. Data for the wt1 strain (AID 149);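 also: 0% = growth of vehicle-treated wt1 cultures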; conditions: S. cerevisiae wt1 strain (SPY 50644) growth inhibition, hits give high values
Outline: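 Using yeast strain wt1, compound-induced growth inhibition was determined against vehicle-treated cultures.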

[3] = NCI Yeast Anticancer Drug Screen. Data for the rad50EPP+ strain (AID 151);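 also: 0% = growth of vehicle-treated control cultures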; conditions: S. cerevisiae rad50 mutant strain, hits give high values
Outline: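 Vehicle-normalised growth inhibition; rad50EPP+ yeast strain, altered in DNA damage repair, compound-treated.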

[4] = NCI Yeast Anticancer Drug Screen. Data for the mgt1 strain (AID 153); conditions: S. cerevisiae mgt1 mutant growth inhibition, hits give high values
Outline: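 Vehicle-normalized growth inhibition is determined in mgt1 yeast, a strain selected for a defined alteration in DNA repair or cell cycle control.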

[5] = NCI Yeast Anticancer Drug Screen. Data for the rad50 strain (AID 155);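 also: 0% = growth of vehicle-only cultures of the same strain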; conditions: S. cerevisiae rad50 strain growth inhibition, hits give high values
Outline: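 Relative growth inhibition (compound vs vehicle) was measured in yeast with a defined repair-gene alteration.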

[6] = NCI Yeast Anticancer Drug Screen. Data for the mec2-1 strain (AID 157); conditions: S. cerevisiae mec2-1 strain, hits give high values
Outline: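 Mutant yeast (mec2-1) grown with compound; growth inhibition relative to vehicle control reported.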

[7] = NCI Yeast Anticancer Drug Screen. Data for the rad14 strain (AID 159);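 also: 0% = growth of vehicle-treated control cultures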; conditions: S. cerevisiae rad14 strain growth inhibition, hits give high values
Outline: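 Screen for anticancer potential: a yeast strain altered in DNA damage repair is grown with compound, and reduced growth is quantified against vehicle controls.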

[8] = NCI Yeast Anticancer Drug Screen. Data for the sgs1 mgt1 strain (AID 161);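 also: 0% = growth of cultures given vehicle only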; conditions: S. cerevisiae sgs1 mgt1 strain, hits give high values
Outline: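 Yeast cells carrying a defined DNA-repair defect were exposed to test compounds. Growth inhibition was measured relative to vehicle-treated controls.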

[9] = NCI Yeast Anticancer Drug Screen. Data for the cln2 rad14 strain (AID 165);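 also: 0% = growth equal to vehicle treated cultures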; conditions: S. cerevisiae cln2 rad14 strain, hits give high values
Outline: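 Readout is yeast growth inhibition versus vehicle-treated controls, using a strain with cln2 and rad14 alterations exposed to compound.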

[10] = NCI Yeast Anticancer Drug Screen. Data for the bub3 strain (AID 167); conditions: S. cerevisiae bub3 mutant strain, hits give high values
Outline: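 Screening used yeast with an engineered genetic alteration affecting cell cycle control. Compound-exposed cultures were compared with vehicle cultures, and reduced growth was taken as inhibition.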

[11] = NCI Yeast Anticancer Drug Screen. Data for the mlh1 strain (AID 171);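 also: 0% = growth of vehicle-treated control cultures of the same strain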; conditions: S. cerevisiae mlh1 strain growth inhibition, hits give high values
Outline: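 Measured: yeast growth. Reference: vehicle-treated controls. Organism: strain with a defined alteration affecting DNA damage repair or cell cycle control, treated with compound.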

[12] = NCI Yeast Anticancer Drug Screen. Data for the sgs1 strain (AID 173);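 also: 0% = growth of vehicle-only control cultures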; conditions: S. cerevisiae sgs1 mutant, hits give high values
Outline: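 Each compound was added to cultures of the altered yeast strain. Growth was recorded, and inhibition was derived by comparison with vehicle controls.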

[13] = NCI Yeast Anticancer Drug Screen. Data for the mlh1 rad18 strain (AID 175); conditions: S. cerevisiae mlh1 rad18 strain growth inhibition, hits give high values
Outline: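 Genetically defined yeast (DNA repair-deficient) exposed to compounds; growth inhibition determined relative to vehicle.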

[14] = NCI Yeast Anticancer Drug Screen. Data for the rad18 strain (AID 177); conditions: S. cerevisiae rad18 mutant growth inhibition, hits give high values
Outline: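 Vehicle-treated cultures served as the baseline for scoring compound-induced growth inhibition in DNA-repair-mutant yeast.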

[15] = NCI Yeast Anticancer Drug Screen. Data for the CLN2oe strain (AID 163);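 also: 0% = growth of vehicle-only control cultures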; conditions: S. cerevisiae CLN2oe strain, hits give high values
Outline: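 Compounds are applied to yeast harbouring a defined cell-cycle control change; reduced growth compared with vehicle-treated controls gives the value.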

[16] = NCI Yeast Anticancer Drug Screen. Data for the wt2 strain (AID 169);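 also: 0% = growth of vehicle-treated yeast cultures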; conditions: S. cerevisiae wt2 strain growth inhibition, hits give high values
Outline: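 Against vehicle-treated controls, the growth of yeast exposed to each compound was compared, and the inhibition was recorded.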

[17] = at 5.0 µM (retest, dose inferred, filed as 0.5)
[18] = at 50.0 µM (retest, dose inferred, filed as 5.0)

Measured: growth inhibition

O=[N+]([O-])c1cc(S(=O)(=O)Nc2ccccc2)ccc1Cl
active: [1]; at 33.0 µM 89% | [1]; at 100.0 µM 98% | [2]; at 33.0 µM 86% | [2]; at 100.0 µM 99% | [4]; at 33.0 µM 93% | [4]; at 100.0 µM 99% | [5]; at 33.0 µM 90% | [5]; [18] 99% | [5]; at 50.0 µM 88.5% | [5]; at 100.0 µM 97% | [6]; at 33.0 µM 91% | [6]; [18] 99% | [6]; at 50.0 µM 90.5% | [6]; at 100.0 µM 99% | [7]; at 33.0 µM 91% | [7]; at 100.0 µM 98% | [8]; [18] 95% | [8]; at 50.0 µM 90.5% | [9]; [18] 97% | [9]; at 50.0 µM 89.2% | [10]; at 33.0 µM 91% | [10]; [18] 96% | [10]; at 50.0 µM 86.2% | [10]; at 100.0 µM 99% | [11]; at 33.0 µM 89% | [11]; at 100.0 µM 98% | [12]; at 33.0 µM 89% | [12]; at 100.0 µM 98% | [13]; [18] 100% | [13]; at 50.0 µM 86.8% | [14]; at 33.0 µM 94% | [14]; at 100.0 µM 99%
inactive: [1]; at 1.2 µM 2% | [1]; at 3.7 µM 6% | [1]; at 11.0 µM 15% | [2]; at 1.2 µM -20% | [2]; at 3.7 µM -20% | [2]; at 11.0 µM 0% | [3]; at 1.2 µM 14% | [3]; at 3.7 µM 6% | [3]; at 11.0 µM 1% | [3]; at 33.0 µM 20% | [3]; at 100.0 µM 48% | [4]; at 1.2 µM 15% | [4]; at 3.7 µM 3% | [4]; at 11.0 µM 30% | [5]; at 1.2 µM -7% | [5]; at 3.7 µM 3% | [5]; [17] 34% | [5]; at 11.0 µM 19% | [6]; at 1.2 µM -10% | [6]; at 3.7 µM -5% | [6]; [17] 42% | [6]; at 11.0 µM 21% | [7]; at 1.2 µM -4% | [7]; at 3.7 µM -8% | [7]; at 11.0 µM 2% | [8]; [17] -26% | [9]; [17] 33% | [10]; at 1.2 µM 11% | [10]; at 3.7 µM 19% | [10]; [17] -20% | [10]; at 11.0 µM 45% | [11]; at 1.2 µM -34% | [11]; at 3.7 µM -20% | [11]; at 11.0 µM 13% | [12]; at 1.2 µM 4% | [12]; at 3.7 µM -3% | [12]; at 11.0 µM 33% | [13]; [17] 35% | [14]; at 1.2 µM 1% | [14]; at 3.7 µM 9% | [14]; at 11.0 µM 27%

COC(=O)/C=C1/OC(c2ccc(Br)cc2)=C(Br)C1=O
inactive: [1]; at 1.2 µM -25% | [1]; at 3.7 µM -22% | [1]; at 11.0 µM -18% | [1]; at 33.0 µM -7% | [1]; at 100.0 µM 38% | [2]; at 1.2 µM -16% | [2]; at 3.7 µM -13% | [2]; at 11.0 µM -29% | [2]; at 33.0 µM -11% | [2]; at 100.0 µM 16% | [3]; at 1.2 µM -6% | [3]; at 3.7 µM -7% | [3]; at 11.0 µM 0% | [3]; at 33.0 µM 59% | [4]; at 1.2 µM 3% | [4]; at 3.7 µM 3% | [4]; at 11.0 µM -7% | [4]; at 33.0 µM 7% | [5]; at 1.2 µM -35% | [5]; at 3.7 µM -28% | [5]; [17] 3% | [5]; at 11.0 µM -5% | [5]; at 33.0 µM -11% | [5]; [18] 36% | [5]; at 50.0 µM 17.6% | [5]; at 100.0 µM 65% | [6]; at 1.2 µM 9% | [6]; at 3.7 µM -1% | [6]; [17] 18% | [6]; at 11.0 µM -5% | [6]; at 33.0 µM 8% | [6]; at 50.0 µM 18.8% | [7]; at 1.2 µM -4% | [7]; at 3.7 µM -16% | [7]; at 11.0 µM -15% | [7]; at 33.0 µM -21% | [8]; [17] 12% | [8]; [18] 16% | [15]; at 1.2 µM 8% | [15]; at 3.7 µM 10% | [15]; at 11.0 µM 10% | [15]; at 33.0 µM 26% | [15]; at 100.0 µM 59% | [9]; [17] 2% | [9]; [18] 14% | [9]; at 50.0 µM 33.8% | [10]; at 1.2 µM 20% | [10]; at 3.7 µM 6% | [10]; [17] 32% | [10]; at 11.0 µM -12% | [10]; [18] 40% | [16]; at 1.2 µM -25% | [16]; at 3.7 µM -22% | [16]; at 11.0 µM -20% | [11]; at 1.2 µM -18% | [11]; at 3.7 µM -4% | [11]; at 11.0 µM -14% | [11]; at 33.0 µM -12% | [11]; at 100.0 µM 27% | [12]; at 1.2 µM -18% | [12]; at 3.7 µM -16% | [12]; at 11.0 µM -17% | [12]; at 33.0 µM -27% | [12]; at 100.0 µM 16% | [13]; [17] 11% | [13]; [18] 49% | [14]; at 1.2 µM -30% | [14]; at 3.7 µM -14% | [14]; at 11.0 µM -12% | [14]; at 33.0 µM 41%
active: [3]; at 100.0 µM 97% | [4]; at 100.0 µM 87% | [6]; [18] 85% | [6]; at 100.0 µM 71% | [7]; at 100.0 µM 78% | [8]; at 50.0 µM 86.2% | [10]; at 33.0 µM 70% | [10]; at 50.0 µM 72.8% | [10]; at 100.0 µM 95% | [16]; at 33.0 µM 76% | [16]; at 100.0 µM 95% | [14]; at 100.0 µM 92%
